# In PubChem BioAssay AID602179 (National Center for Advancing Translational Sciences (NCATS), 2012):
# The campaign covered roughly 390,000 compounds. About 360 (0.092%) were called active. This is one part of a sample in which actives are shown more often than they occur. Calls follow the shape of the dose curve; as a rule, active = well fitted inhibition curve with a large enough effect; inconclusive = small, poorly fitted or top-dose-only effect; inactive = no such curve, though single readings can be large or run the other way.
# Biological target: Isocitrate dehydrogenase [NADP] cytoplasmic (Homo sapiens) (UniProt O75874)
# Experiment: qHTS for Inhibitors of mutant isocitrate dehydrogenase 1 (IDH1): qHTS; also: nearly all actives have a fitted effect of over 65% in size
# Conditions: IDH1-R132H enzyme, NADPH consumption, diaphorase/resazurin fluorescence; series mostly up to 76.6 µM; activity change, negative = inhibition: at the top concentration
# Text: Unbiased genomic sequencing for 22 glioma genomes found recurrent mutation of isocitrate dehydrogenase 1 (IDH1) on chromosome 2q33-a gene encoding the cytosolic isoform of IIDH1associated with the tricarboxylic acid cycle (TCA) that catalyzes the oxidative decarboxylation of isocitrate, yielding alpha-ketoglutarate and CO2 via NADP+ to NADPH conversion. Subsequent studies confirmed the recurrent IDH mutations in up to 70% of secondary gliomas and in 10% of AML cases. […] This in effect defines IDH1 as an oncogene, and provides an extraordinary opportunity to discover chemical probes against mutant IDH1 that may translate into much needed new therapies for glioma and AML patients. […] NIH Chemical Genomics Center [NCGC] NIH Molecular Libraries Probe Centers Network [MLPCN] MLPCN Grant: DA032129 Assay Submitter (PI): Lenny Dang, Agios Pharmaceuticals
# IDH1-R132H (0.5 ug/mL) was dispensed into black, solid-bottom 1536-well plates at 3 uL/well in 20 mM Tris-HCl (pH 7.5), 150 mM NaCl, 10 mM MgCl2, 4 mM beta-ME, and 0.05% protease-free BSA. Then, 23 nL of compounds or DMSO were delivered to each well using a pin tool. A pre-read was run on the Viewlux to identify fluorescent compounds (540 nm excitation filter, 598 nm emission filter, bodipy mirror and 2 second exposure). After 30 minutes of incubation with compound, 3 uL of substrate mix were dispensed (0.016 mM NADPH, 2 mM alpha-KG, 20 mM Tris-HCl (pH 7.5), 150 mM NaCl, 10 mM MgCl2, and 0.05% protease-free BSA). Plates were spun for 1 min at 1000xg and incubated at room temperature for 80 min. Then 1.5 uL of each detection reagent component for the coupling system were added (0.12 mg/mL diaphorase and 0.072 mM resazurin, each in 20 mM Tris-HCl (pH 7.5), 150 mM NaCl, 10 mM MgCl2, and 0.05% protease-free BSA ) The protein, substrate and two detection components were maintained at 4 °C throughout the screen. Additionally, the substrate and resazurin reagents were protected from light. The plates were measured on an Envision plate reader for fluorescence signal using a 540 nm excitation filter and 590 nm emission filter with 10 flashes. 1x and 0x (no-enzyme) IDH1-R132H enzyme control were used to normalize %Activity of identified inhibitors; 0x enzyme values corresponded to 100% Activity (full inhibition), while 1x IDH1-R132H enzyme values were used to normalize 0%Activity (no inhibition). Concentration-response curves were fitted to the signals arising from the resulting fluorescence. The concentration-effect curves were then classified based on curve quality (r2), response magnitude and degree of measured activity, and compounds were subsequently categorized based on their curve class. […] Keywords: isocitrate dehydrogenase, IDH1, IDH1-R132H, MLSMR, MLPCN, NIH Roadmap, qHTS, NCGC
# Potency is read from the fitted curve at half-maximal effect.
# Chain of Isocitrate dehydrogenase [NADP] cytoplasmic (Homo sapiens) (O75874 whole entry R132H, change not shown): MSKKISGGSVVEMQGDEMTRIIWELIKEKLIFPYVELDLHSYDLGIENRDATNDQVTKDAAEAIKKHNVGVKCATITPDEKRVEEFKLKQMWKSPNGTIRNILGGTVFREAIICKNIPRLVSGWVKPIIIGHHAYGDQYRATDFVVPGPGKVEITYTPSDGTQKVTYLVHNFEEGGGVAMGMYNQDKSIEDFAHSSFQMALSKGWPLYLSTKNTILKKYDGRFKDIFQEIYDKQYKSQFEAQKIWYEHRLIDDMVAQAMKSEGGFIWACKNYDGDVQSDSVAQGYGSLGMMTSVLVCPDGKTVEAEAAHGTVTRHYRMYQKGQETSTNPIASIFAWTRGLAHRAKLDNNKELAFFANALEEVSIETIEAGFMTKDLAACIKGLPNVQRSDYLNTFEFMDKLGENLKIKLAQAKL
SMILES,"activity change, negative = inhibition",Potency
Cc1ccc2c(c1)N(C(=O)Nc1ccc(Br)cc1F)CCO2,26.6% (inactive),
N#Cc1nc(/C=C/c2ccc(F)cc2)oc1NCc1ccc(F)cc1,-16.7% (inactive),
Cn1c(COc2ccc(Cl)cc2)nc2ccccc2c1=O,,52.1 µM (active)
COc1ccccc1CCNC(=O)c1cccn1-c1nnc(N2CCCCC2)s1,13.2% (inactive),
Cc1ccc(-c2ccc(CCC(=O)O)n2-c2ccc(C(N)=O)cc2)cc1,-7.5% (inactive),
CCOc1ccc(S(=O)(=O)N(CC(=O)NCCSCc2ccc(C)cc2)c2ccccc2)cc1,8.13% (inactive),
CCOc1ccc(CNC(=O)Cn2cc3c(n2)-c2c(oc(C(=O)N4CCCC4)c2C)CC3)cc1,-2.43% (inactive),
Cc1noc(/C=C/N(C)C)c1S(=O)(=O)N1CCCC(C(=O)Nc2cccc(F)c2)C1 (stereo not given),2.9% (inactive),
COc1cccc(-c2nc(CS(=O)(=O)CC(=O)N3CCN(c4cc(C)ccc4C)CC3)c(C)o2)c1,-8.51% (inactive),
COc1ccc(Cn2ccn(Cc3cccc(OC)c3)c(=O)c2=O)cc1,-4.83% (inactive),
CCC(=O)Nc1cccc(C(=O)OCc2cc(=O)n3nc(CC)sc3n2)c1,-9.41% (inactive),
CSc1ccc(CCNC(=O)c2ccc3c(c2)nc2n3CCOC2)cc1,17.1% (inactive),
O=C(Nc1nc2c(s1)CCCC2)c1ccccc1F,5.05% (inactive),
COc1ccc(CNC(=O)CCc2c(C)nn(-c3ccc(N4CCCC4)nn3)c2C)cc1,-5.82% (inactive),
Cc1ccc(N2CC(C(=O)Nc3ccc(N(C)C)cc3)CC2=O)cc1Cl (stereo not given),-6.08% (inactive),
O=C(CCn1c(=O)c2sccc2n(Cc2ccc(F)cc2)c1=O)NCc1ccc2c(c1)OCO2,-5.74% (inactive),
CCC(=O)N1N=C(c2ccc(OC)cc2)CC1c1cn(-c2ccccc2)nc1-c1cccs1 (stereo not given),6.3% (inactive),
Cn1c(=O)nc2n(-c3ccc(Br)cc3)c3cccc(Cl)c3cc-2c1=O,-1.36% (inactive),
NS(=O)(=O)c1ccc2nc(NC(=O)COc3ccccc3)sc2c1,16.5% (inactive),
Cc1ccc(OCC(=O)OCc2cc(=O)n3nc(C4CC4)sc3n2)cc1C,1.02% (inactive),
CCOC(=O)c1cccc(NC(=O)Cn2cnc3nc4c(cc3c2=O)CCCC4)c1,-4.55% (inactive),
O=C(CN1C(=O)COc2ccc(S(=O)(=O)N3CCCCCC3)cc21)N1CCN(c2cccc(C(F)(F)F)c2)CC1,0.874% (inactive),
Cc1nc2ccn(Cc3cccs3)c(=O)c2cc1C(=O)NCc1ccc(Cl)cc1,-1.97% (inactive),
Cc1ccc2nc(-c3ccc(C)c(NC(=O)Cc4ccccc4)c3)oc2c1,4.91% (inactive),

SMILES,"activity change, negative = inhibition",Potency
CCCCn1c(CNC(=O)C23CC4CC(CC(C4)C2)C3)nnc1SCC(=O)Nc1ccc(C)cc1,-2.28% (inactive),
O=C(CSc1nc(=O)[nH]c2c1CCCC2)Nc1cc(C(F)(F)F)ccc1Cl,1.58% (inactive),
COc1ccc(Cl)cc1NC(=O)CSc1nc2ccccc2c2nc(-c3ccccc3)nn12,11.3% (inactive),
COc1ccc(CNC(=O)CSc2nc3ccccc3nc2Cc2ccccc2)cc1,10.4% (inactive),
COc1ccc(-c2nnc(SCC(=O)Nc3ccccc3C)o2)cc1OC,-3.15% (inactive),
COc1ccccc1NC(=O)C1=C(C)Nc2nc(SCC(=O)c3ccc(C)cc3)nn2C1c1ccccc1C (stereo not given),9.04% (inactive),
Cc1cc(N2CCN(c3cccc(C(F)(F)F)c3)CC2)n2nc(-c3ccccc3)nc2n1,-9.04% (inactive),
Cc1ccc(C(=O)N2c3ncnn3C3(CCCCC3)[C@@H]3CCCC[C@@H]32)cc1,-7.57% (inactive),
CCOc1ccc(NC(=O)C(=O)NCCc2csc3nc(-c4ccccc4F)nn23)cc1,-15.9% (inactive),
Cc1ccc(-c2nn(CCC(=O)Nc3ccc(OC(F)(F)F)cc3)c(=O)c3ccccc23)cc1,-1.17% (inactive),
COc1ccc(C)cc1NC(=O)COCc1cc(-c2cccs2)on1,11% (inactive),
Cc1ccccc1CNC(=O)CCc1cn(Cc2ccccc2C)c2ccccc12,0% (inactive),
Cc1ccc(C)c(NC(=O)C2CCCN(S(=O)(=O)c3cn(C)cn3)C2)c1 (stereo not given),-0.0051% (inactive),
CCn1c(=O)cc(OCC(=O)Nc2cc(Cl)c(OC)cc2OC)c2ccccc21,-5.22% (inactive),
COc1cc(C(=O)NCCc2csc3nc(-c4ccccc4C)nn23)cc(OC)c1OC,-17.5% (inactive),
CCc1ccc(C2C(C(=O)Nc3ccccc3)=C(C)Nc3c(C(=O)Nc4ccc(C)cc4)cnn32)cc1 (stereo not given),-18.3% (inactive),
COc1ccc(CN(C(=O)CSc2nnc(-c3ccc(OC)c(OC)c3)o2)c2ccc(F)cc2)cc1,3.1% (inactive),
CCOc1cccc(C(=O)Nc2nnc(S(=O)(=O)N(C)c3ccc(C)cc3)s2)c1,0% (inactive),
CN(C)c1ccc(C(CNS(=O)(=O)c2cc(F)ccc2F)N2CCOCC2)cc1 (stereo not given),0% (inactive),
CCN(CC)C(=O)CSc1nc2ccsc2c(=O)n1Cc1ccccc1Cl,8.23% (inactive),
COc1cccc(CC(=O)OCC(=O)NCc2ccc3c(c2)OCO3)c1,-1.17% (inactive),
CCOc1cc(C2C(C(=O)OC)=C(C)NC3=C2C(=O)c2ccccc23)ccc1O (stereo not given),3.72% (inactive),
CSc1ccc(C2c3c(oc4ccccc4c3=O)C(=O)N2CCCN2CCOCC2)cc1 (stereo not given),-26.3% (inactive),
COC(=O)c1cc(S(=O)(=O)N2CCN(c3cc(Cl)ccc3C)CC2)c[nH]1,-12.5% (inactive),

SMILES,"activity change, negative = inhibition",Potency
O=c1cc(CSc2ncn[nH]2)[nH]c2ccc(F)cc12,11.8% (inactive),
Cc1ccc(C)c(Cn2c(C)c(CNCc3ccc(F)cc3)c(C(=O)O)c2C)c1,-3.26% (inactive),
CCOC(=O)c1c(C)[nH]c(C)c1S(=O)(=O)N1CCCC(C(=O)NCc2ccccc2Cl)C1 (stereo not given),-13.9% (inactive),
COc1ccc(-c2onc(C)c2C)cc1S(=O)(=O)NCC1CCN(Cc2cccc(F)c2)CC1,1.7% (inactive),
Cc1ccc(Nc2nc3ccccc3nc2-n2nc(C)cc2C)c(Cl)c1,0% (inactive),
CN(Cc1ccccc1)c1ccc(-c2nc(-c3ccccc3)no2)cc1[N+](=O)[O-],10.1% (inactive),
COc1ccccc1Nc1nc(N)nc(N)c1S(=O)(=O)c1ccccc1,8.86% (inactive),
Cc1ccc(CCNC(=O)c2ccc3c(c2)N(Cc2cc(C)ccc2C)C(=O)c2ccccc2S3=O)cc1 (stereo not given),-5.3% (inactive),
O=C(C1COc2ccccc2O1)N(Cc1cccnc1)c1nc2c(F)cc(F)cc2s1 (stereo not given),0% (inactive),
CCN(CCCCOC(=O)c1ccc(OC)c(OC)c1)C(C)Cc1ccc(OC)cc1 (stereo not given),1.03% (inactive),
O=S(=O)(c1ccc(Br)cc1)c1nnn2c1nc(N1CCOCC1)c1sccc12,7.56% (inactive),
COc1ccc(/C=C/c2nc(C#N)c(NCc3ccc(F)cc3)o2)cc1OC,4.01% (inactive),
COc1ccc(S(=O)(=O)c2c(Nc3ccc(C)cc3)sc(C(=O)c3ccc(C)cc3)c2N)cc1,-3.17% (inactive),
CCCCOc1ccc(CN2C(=O)C(=O)c3cc(Br)cc(C)c32)cc1OC,,28.2 µM (active)
O=C(NCC(c1cccnc1)N1CCc2ccccc21)c1cccc(C(F)(F)F)c1 (stereo not given),-1.72% (inactive),
COc1cc(OC)c(C2C=C(C(=O)O)Nc3ncnn32)cc1OC (stereo not given),-1.93% (inactive),
COc1ccc(S(=O)(=O)NCc2cccn2Cc2cccc(C)c2)cc1,-0.432% (inactive),
Cc1ccc(Cl)cc1NC(=O)C(C)n1nnc2sc(-c3ccccc3)cc2c1=O (stereo not given),-9.89% (inactive),
COc1ccc2c(C)c(CCC(=O)NCc3ccc(OC)c(OC)c3)c(=O)oc2c1,9.73% (inactive),
Cc1ccc(CNC(=O)CSc2c3c(nc4cc(Cl)ccc24)CCCC3)cc1,12.5% (inactive),
COc1cccc(-n2ccn(CC(=O)NCc3ccc(C)cc3)c(=O)c2=O)c1,-2.1% (inactive),
O=[N+]([O-])/C=C/c1ccc2c(ccn2Cc2ccccc2)c1,,20.7 µM (active)
COc1ccc(CNC(=O)COC(=O)C2=Cc3ccccc3OC2)cc1,,52.1 µM (active)
CCc1ccc(N(CC)C(=O)CCn2cnc3onc(-c4ccc(F)cc4)c3c2=O)cc1,-16.8% (inactive),

SMILES,"activity change, negative = inhibition",Potency
CCOc1ccc2nc(N3CCC(C(=O)Nc4cc(C)ccc4C)CC3)sc2c1,-5.67% (inactive),
O=C(CCc1ccccc1)NCc1ccc2c(c1)CCN2C(=O)c1ccccc1,-11.1% (inactive),
CN(C(=O)CSc1nc2ccccc2n1Cc1ccccc1C#N)c1ccccc1,-6.83% (inactive),
O=C(Cn1c(=O)n(-c2ccc(F)cc2)c(=O)c2sc3ccccc3c21)NC1CCCC1,5.77% (inactive),
Cc1c(NC(=O)Cc2ccccc2)cccc1-c1nc2cccnc2s1,0% (inactive),
COc1cc2nc(SCC(=O)Nc3ccccc3F)n3nc(-c4ccccc4)nc3c2cc1OC,0% (inactive),
CCCCN(CC)CCCNC(=O)c1nn(C)c2c1CSc1ccccc1-2,-11.4% (inactive),
CCCn1c(NCc2ccccc2F)nc2ccccc21,17.3% (inactive),
CCOc1ccc(NC(=O)c2c(NCc3cccc(OC)c3OC)sc3c2CCC3)cc1,-16.2% (inactive),
COc1cccc(NC(=O)C(=O)NCC(c2ccc3c(c2)OCO3)N2CCN(C)CC2)c1 (stereo not given),4.3% (inactive),
Cc1nc2sc(C)c(C)n2c(=O)c1S(=O)(=O)NCCc1ccc(Cl)cc1,6.87% (inactive),
O=C1Cc2cc(S(=O)(=O)Nc3ccc(OC(F)(F)F)cc3)cc3c2N1CCC3,9.9% (inactive),
CCc1ccccc1NC(=O)Cc1ccc(NC(=O)N2CCCCc3ccccc32)cc1,9.63% (inactive),
COc1ccccc1Nc1c2c(nc3ccc(NC(=O)/C=C/c4cc(OC)c(OC)c(OC)c4)cc13)CCCC2,1.05% (inactive),
COC(=O)c1cc(NC(=O)c2cnc(SC)nc2-c2ccccc2)cc(C(=O)OC)c1,1.46% (inactive),
COc1cc2c(-c3ccc4c(c3)OCO4)c(-c3ccsc3)oc(=O)c2cc1OC,,10 µM (active)
CCC1(C)CC(=O)c2c(ccc3oc(C(=O)Nc4ccc(C(C)=O)cc4)c(C)c23)O1 (stereo not given),15.7% (inactive),
COc1ccc(CCNC(=O)CCc2c(C)nc3c(c(C)nn3-c3ccc(C)c(C)c3)c2C)c(OC)c1OC,-2.76% (inactive),
CCCCc1nn2c(=O)cc(COC(=O)c3ccccc3NC(=O)C(C)(C)C)nc2s1,-4.52% (inactive),
COc1ccc(CCNC(=O)c2ccc3c(c2)nc(C)n3-c2ccc(Br)cc2)cc1OC,6.54% (inactive),
O=C(CN1CCSc2ccccc21)N1CCN(c2ccccc2)CC1,9.76% (inactive),
O=C(NC1CC(=O)N(c2ccc(F)cc2)C1)C1CCCCC1 (stereo not given),2.04% (inactive),
CCOC(=O)c1c(S(=O)(=O)NCC(=O)Nc2ccc(Cl)c(C(F)(F)F)c2)c(C)n(C)c1C,0.73% (inactive),
